# Screens (PubChem)
# In the library only some 7.5% were active in any assay of this set; here they are far more common.
# Rab9 promoter act = Rab9 promoter activation | 320,000 tested, 2.8% active | Huh7 Rab9 promoter-luciferase reporter, luminescence, 24 h | Potency, µM (highest dose often 9.22 µM), for the others: top-dose activation, negative = inhibition, hits mostly activators; further: % of control where 0% means no effect; nearly all actives have a fitted effect of over 60% in size
#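 Luminescence from Amplite-detected luciferase (10 minutes, ambient) reports Rab9 promoter activation. Before that, stable Rab9-luciferase Huh7 cells (1500/well, reduced-serum OP-MEM I plus 10% FBS) were exposed to compound for 24 hours at 37C.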
# KinaseGlo FLuc = Kinase-Glo luciferase inhibition (counter-screen) | 200,000 tested, 0.28% active | Q27757 | Potency, µM (doses to about 38.3 µM), for inactives: top-dose activity change, negative = inhibition, hits mostly inhibitors | Kinase-Glo luciferase, ATP luminescence, 8 min; further: on the % scale 0 is the no-effect control and ±100 the full control effect; nearly all actives have a fitted effect of over 60% in size
#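 Light output from Kinase-Glo luciferase with luciferin and 10 uM ATP in 50 mM imidazole pH 7.2, KCl, MgCl2, Tween 20, BSA; compound pin-delivered, 8-min ambient incubation, then luminescence read.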
# ELG1 genotox = induces genotoxicity in HEK293T cells with luciferase-tagged ELG1; HEK293T ELG1-luciferase reporter, luminescence, 16 h; Potency, µM (doses to about 46 µM), without a hit: top-dose activity change, positive = activation, most hits filed as activators; 330,000 tested, 1.3% active; AID 504466; further: % of control where 0% means no effect; nearly all actives have a fitted effect of over 60% in size
#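 Reporter readout depends on ELG1 protein level, which increases with genetic stress. After 16 hr compound exposure at 37 °C, luciferase activity was quantified using ONE-Glo.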
# SMN2 splice up = increases expression of the SMN2 splice variant; HEK293 SMN2-luciferase splicing reporter, luminescence, 30-36 h; Potency, µM (top dose mostly 46.1 µM), inactives show top-dose activity change, positive = activation, actives largely listed as activators; AID 1458; 210,000 tested, 2.8% active; further: % of control where 0% means no effect; nearly all actives have a fitted effect of over 55% in size
#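 qHTS luciferase splicing reporter: luminescence rises when SMN2 exon 7 is included in transfected HEK293 cells. Compound exposure lasted 30-36 h at 37C, with 4.5 mM final sodium butyrate as control, followed by a ONE-Glo read.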
# FLuc modulator = counter-screen for miR-21 project: firefly luciferase inhibitors or activators. P08659. Potency, µM (titrated, usually from 57.5 µM), for the others: top-dose activity change, negative = inhibition, actives largely listed as inhibitors. 360,000 tested, 6.9% active. AID 588342. purified FLuc, Km substrates, luminescence inhibition;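 further: plate controls were vehicle for no effect and reference inhibitor for full effect; nearly all actives have a fitted effect of over 55% in size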
# Target sequence (P08659 whole entry, looked up): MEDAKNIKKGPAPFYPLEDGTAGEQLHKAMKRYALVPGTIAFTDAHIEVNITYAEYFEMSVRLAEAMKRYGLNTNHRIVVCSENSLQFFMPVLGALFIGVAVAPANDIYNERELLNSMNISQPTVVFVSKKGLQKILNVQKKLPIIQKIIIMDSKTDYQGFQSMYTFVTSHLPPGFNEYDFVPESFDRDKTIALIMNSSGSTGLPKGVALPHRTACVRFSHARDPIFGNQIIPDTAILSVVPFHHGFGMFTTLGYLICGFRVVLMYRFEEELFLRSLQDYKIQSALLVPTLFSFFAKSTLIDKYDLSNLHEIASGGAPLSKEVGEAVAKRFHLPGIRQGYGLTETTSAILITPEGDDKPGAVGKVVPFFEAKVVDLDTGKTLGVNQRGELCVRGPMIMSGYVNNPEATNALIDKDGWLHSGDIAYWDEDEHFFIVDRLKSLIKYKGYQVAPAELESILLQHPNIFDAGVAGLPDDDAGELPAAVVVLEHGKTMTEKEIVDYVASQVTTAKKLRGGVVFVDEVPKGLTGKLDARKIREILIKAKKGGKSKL
#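 Purified P. pyralis luciferase, 10 nM final, with Km-level 10 uM D-luciferin and 10 uM ATP in 50 mM Tris acetate pH 7.5, 10 mM Mg acetate, 0.01% Tween-20, 0.05% BSA; 6-point qHTS titration about 60 µM downward; luminescence read.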
# NPC1 promoter act = activates the NPC1 promoter; Huh7 NPC1 promoter luciferase reporter, 24 h; Potency, µM (series often up to 9.22 µM), for inactives: at the top dose activation, hits mostly activators; 320,000 tested, 2.4% active; AID 485313; further: % of control where 0% means no effect; nearly all actives have a fitted effect of over 60% in size
#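 NPC1 promoter–luciferase Huh7 cells; 24 h compound; luminescence.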
# An asterisk follows results filed as active; u = inconclusive; x = not tested or not shown; [ ] = dose if it differs, or a comment. The call rests on the fitted dose curve; in most records, active means well fitted curve in the direction sought with a large enough effect; inconclusive means small, poorly fitted or top-dose-only effect, or another doubt; inactive means no such curve, though single readings can be large; an effect the other way counts as inactive or inconclusive. Potency means the concentration at half of the fitted maximal effect.
SMILES,Rab9 promoter act,KinaseGlo FLuc,ELG1 genotox,SMN2 splice up,FLuc modulator,NPC1 promoter act
NC(=O)c1ccsc1NC(=O)C1CCCCC1,-7%,-2%,15%,-16%,-21%,7%
CCCn1c(-c2ccc(F)cc2)nc2c(NCCN3CCOCC3)nc(C)nc21,x,-5%,x,-2%,x,x
Cc1oc2ncnc(N3CCCCC3)c2c1C(=O)Nc1cccc(Cl)c1C,x,x,x,x,-6%,x
CN1CCN(C2(CNC(=O)c3ccc([N+](=O)[O-])cc3)CCCCC2)CC1,x,x,x,x,-6%,x
CN(CC(=O)Nc1ccc(SC(F)F)cc1)C1CCCCC1,2%,-1%,-7%,-5%,-3%,-3%
CCOC(=O)C1CCCN(C(=O)CC(C)c2ccccc2)C1 (stereo not given),2µM*,5%,u,u,u,2.8µM*
CC(=O)Nc1ccc(S(=O)(=O)NC2(C(F)(F)F)NC(=O)N(CCc3ccc(F)cc3)C2=O)cc1 (stereo not given),x,x,x,-18%,-17%,x
O=C(O)c1ccc(Cl)c(S(=O)(=O)Nc2cccc(C(=O)Nc3cccc(C(F)(F)F)c3)c2)c1,1%,5%,1%,-5%,15µM*,-1%
O=C(NC(=S)Nc1nc2ccc(F)cc2s1)c1ccco1,2.5µM*,-2%,u,10µM*,1.3µM*,6%
COc1ccccc1NC(=O)COC(=O)C1CC2C=CC1C2 (stereo not given),1%,-4%,5%,8%,24µM*,0%
CCCCCCNc1c([N+](=O)[O-])c(=O)sc2ccccc12,-1%,2%,-5%,-60%,-17%,-3%
Cc1ccc(S(=O)(=O)Nc2ccc(NC(=O)/C=C/C(=O)O)cc2)cc1,-6%,-1%,-1%,6%,-2%,-3%
COC(=O)c1ccc(N2NC(=O)/C(=C/c3ccc(OC)c(OC)c3)C2=O)cc1,-2%,x,0%,x,u,1%
O=C(Nc1nnc(-c2ccccc2Cl)s1)c1ccccc1F,4µM*,x,u,x,-13%,3.2µM*
CC(=O)Nc1ccccc1OCc1nnc(-c2ccccc2Cl)o1,18%,x,0%,x,u,9%
CN(c1ccccc1)S(=O)(=O)c1cccc(NC(=O)c2ccc(Cl)c([N+](=O)[O-])c2)c1,x,x,-14%,x,x,x
Cc1ccc2nc(CCCc3nc4ccc(C)cc4[nH]3)[nH]c2c1,0%,x,-7%,x,u,1%
Cc1nc(N)sc1-c1csc(Nc2ccccc2)n1,2.8µM*,0%,16%,11µM*,11µM*,u
Cc1ccc(/C=C/C(=O)Nc2nc3ccccc3[nH]2)cc1,1.8µM*,1%,10µM*,10µM*,u,3.2µM*
O=C(Oc1ccc2ccccc2c1Cl)N1CCCCCC1,0.56µM*,-3%,u,13µM*,1.1µM*,1.1µM*
CCCn1c(C)cc(C(=O)Cn2nnc3ccccc3c2=O)c1C,0.89µM*,0%,u,13µM*,4.3µM*,1µM*
CC1(C)CC(=O)c2c(O)c(-c3ccccc3)c(=O)n(-c3ccccc3)c2C1,u,1%,-3%,-6%,1%,-5%
CN1CCN(C(=O)/C(C#N)=C/c2ccc(F)cc2)CC1,-3%,-1%,11%,7%,5%,-16%
ClCc1csc(N/N=C/c2cccs2)n1,21%,x,1%,x,15µM*,4%
CCNC(=S)N1CCN(c2nc(-c3cccc(OC)c3)cs2)CC1,3%,x,-8%,x,19µM*,3%
SMILES,Rab9 promoter act,KinaseGlo FLuc,ELG1 genotox,SMN2 splice up,FLuc modulator,NPC1 promoter act
O=C(c1ccc(Cl)s1)N1CCc2ccccc21,2.5µM*,-26%,6.5µM*,22µM*,3.8µM*,u
COc1ccc(Nc2ncc3c(n2)CCN(Cc2cccc(F)c2F)C3)c(OC)c1,x,x,x,x,3%,x
COc1cc(CO)ccc1OCC(=O)N1CCc2ccccc21,26%,x,15%,x,-6%,16%
Cc1cccc(NC(=S)NNC(=O)c2sccc2C)c1,u,-3%,u,-13%,15µM*,1%
Clc1ccccc1Cn1nnc(-c2ccccc2)n1,u,1%,u,u,21µM*,27%
COC(=O)Cn1c2ccc(OC)cc2c2nc(C)sc21,0%,x,-1%,x,-16%,-1%
O=C(Nc1ccc(OCc2ccccc2)cc1)Nc1ccccc1C(=O)NCCCN1CCOCC1,5%,x,6%,x,19µM*,1%
CCCc1cc(=O)[nH]c(Nc2ccc(O)cc2C)n1,x,x,x,15%,0%,x
CCOc1ccccc1-n1nnnc1SCc1nc2ccccc2s1,17%,-2%,-4%,-28%,13µM*,14%
N/C(=N\OC(=O)c1ccco1)c1ccc(Cl)cc1,u,-8%,7.3µM*,x,24µM*,u
COc1cc(C)c(CN2CCN(CC(=O)Nc3ccccc3C(=O)NC3CC3)CC2)cc1OC,1%,x,-2%,x,4%,0%
CCOC(=O)c1c(C)n(S(=O)(=O)c2ccc(C)cc2)c2ccc(O)c(C(=O)O)c12,2%,x,4%,x,3%,1%
CCCc1cc(C(=O)Nc2ccc(C)cc2)no1,4.5µM*,-2%,u,8%,3.4µM*,u
O=C(COc1ccc(Cl)cc1Br)Nc1cccc(S(=O)(=O)N2CCCC2)c1,-1%,x,-6%,x,2.7µM*,9%
CCCS(=O)(=O)N1CC(=O)N(c2ccc(Cl)cc2)C(C)(C(=O)NC2CCCC2)C1 (stereo not given),x,x,x,x,0%,x
COc1cccc(/C=C2/Oc3ccccc3N(CC(=O)NCC3CCCO3)C2=O)c1 (stereo not given),3%,x,-6%,x,9.5µM*,0%
Cc1csc2ncc(C(=O)Nc3ccon3)c(=O)n12,12%,-2%,5%,-4%,-8%,13%
COc1ccc2c(c1)CCc1c(C(=O)NCCN3CCOCC3)noc1-2,-3%,1%,2%,-6%,-16%,-1%
C=CC[n+]1ccc(/C=C2\C=Cc3cc(C)ccc3N2CC)c2ccccc21,-33%,u,-21%,-98%,u,-38%
CC(=O)Nc1nc(C)c(CCC2OCCO2)c(=O)[nH]1,-6%,x,-6%,x,-2%,2%
O=C(COC(=O)c1ccccn1)NC12CC3CC(CC(C3)C1)C2,-6%,-5%,-3%,14%,21µM*,0%
CC(C)[C@H](NC(=O)c1ccccc1Cl)C(=O)NC1CCCCCC1,0%,-1%,1%,7%,2%,0%
CCN(CC(=O)Nc1ccc(NC(C)=O)cc1)C(=O)CCCOc1ccc(C(C)(C)C)cc1,0%,x,u,x,15µM*,0%
COc1ccc(CCNC(=O)CCc2cn(Cc3ccc(C)cc3)c3ccccc23)c(OC)c1OC,x,x,x,x,-9%,x
Cc1cc(/C=N\O)c(C)n1-c1ccncc1,3%,-1%,2%,17%,0%,-2%
Cc1nnc(SCC(=O)Nc2sc3c(c2C#N)CCCCC3)n1N,19%,-5%,u,17%,21µM*,26%
O=C1c2cccc3c(O)ccc(c23)C(=O)N1c1ccc(Cl)cc1,0.79µM*,x,6%,x,17µM*,3.5µM*
